Experimental data taken from article PMC10954555.

The substances below were run against Probable ATP-dependent RNA helicase DDX23 (UniProt Q9BUQ8) (assay: cross-link between two proteins; cross-linking mass spectrometry; other).
Chain of Probable ATP-dependent RNA helicase DDX23 (Q9BUQ8 whole entry): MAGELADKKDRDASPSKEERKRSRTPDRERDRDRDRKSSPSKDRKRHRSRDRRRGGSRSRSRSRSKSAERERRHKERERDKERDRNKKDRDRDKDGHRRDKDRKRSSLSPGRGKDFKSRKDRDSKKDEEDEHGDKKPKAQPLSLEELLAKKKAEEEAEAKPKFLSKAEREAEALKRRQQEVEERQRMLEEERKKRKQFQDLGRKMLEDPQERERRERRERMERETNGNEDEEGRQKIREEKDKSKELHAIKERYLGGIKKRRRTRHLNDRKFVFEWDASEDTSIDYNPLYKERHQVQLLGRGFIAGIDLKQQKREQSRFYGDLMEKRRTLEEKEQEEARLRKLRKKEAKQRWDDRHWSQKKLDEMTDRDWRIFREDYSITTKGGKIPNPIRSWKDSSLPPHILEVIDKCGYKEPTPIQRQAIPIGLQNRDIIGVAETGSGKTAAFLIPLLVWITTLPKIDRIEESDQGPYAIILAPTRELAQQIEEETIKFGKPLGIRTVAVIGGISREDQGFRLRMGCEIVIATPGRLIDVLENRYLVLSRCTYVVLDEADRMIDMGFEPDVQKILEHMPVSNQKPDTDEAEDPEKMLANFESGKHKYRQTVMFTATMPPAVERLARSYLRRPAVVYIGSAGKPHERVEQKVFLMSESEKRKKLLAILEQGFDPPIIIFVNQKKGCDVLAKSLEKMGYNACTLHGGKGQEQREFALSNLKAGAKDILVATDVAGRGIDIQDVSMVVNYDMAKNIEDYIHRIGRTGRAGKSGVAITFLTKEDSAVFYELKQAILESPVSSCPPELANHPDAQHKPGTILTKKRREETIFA

Listed as a hit, yes:
U4/U6.U5 tri-snRNP-associated protein 1, O43290
U5 small nuclear ribonucleoprotein 200 kDa helicase, O75643
116 kDa U5 small nuclear ribonucleoprotein component, Q15029
Pre-mRNA-processing factor 6, O94906
